# Experimental data: ChEMBL document CHEMBL1157539, “Thousands of chemical starting points for antimalarial lead identification” (Nature, 2010)
# Several values for one entry are separate records, joined by “and”; a condition that tells them apart may be missing. Identical values can stand only once.
# Legend:
# Assay type in all cases: functional
# Plasmodium falciparum [1] = assay: GSK_TCMDC: Inhibition of Plasmodium falciparum 3D7 in whole red blood cells, using parasite LDH activity as an index of growth. Test compounds present at 2uM
# Plasmodium falciparum [2] = assay: GSK_TCMDC: Inhibition of Plasmodium falciparum Dd2 in whole red blood cells, using parasite LDH activity as an index of growth. Test compounds present at 2uM
# HepG2 = assay: GSK_TCMDC: Percent inhibition of human HepG2 cell line. Test compounds present at 10uM.
SMILES,Inhibition (Plasmodium falciparum [1]),Inhibition (Plasmodium falciparum [2]),Inhibition (HepG2) [%]
Cl.Oc1ccc2c(CNC3CCCCC3)c(O)ccc2c1CNC1CCCCC1,100%,100%,
CC(C)Oc1ccc2ccccc2c1CNCCCCCCNCc1c(OC(C)C)ccc2ccccc12.CS(=O)(=O)O,99%,90%,
Cc1nc(C)c(-c2ccc(Sc3ccc(Cl)cc3)cc2)c(O)c1Br,98%,97%,
COc1ccc(Cc2cnc(N)nc2N)cc1OCCCOc1ccccc1,91%,4%,
Cc1nc(C)c(-c2ccc(Oc3ccc(Cl)c(Cl)c3)cc2)c(O)c1Br,97%,96%,
CCCCOc1c(CCNCCCCNCCc2cc(OC)c3ccccc3c2OCCCC)cc(OC)c2ccccc12.CS(=O)(=O)O,91%,47%,
Cc1nc2nc(N)nc(N)c2c(C)c1Cc1ccc([N+](=O)[O-])cc1.Cl,98%,11%,
CCOC(=O)c1nc2ccc(SC3CCCCC3)cn2c1Br,86%,3%,
Cl.Nc1nc(N)c2c(n1)CCc1cc(Br)ccc1-2,87%,4%,
Cc1[nH]c(C)c(-c2ccc(Oc3ccc(C(F)(F)F)cc3)cc2)c(=O)c1Br,97%,97%,
CN1CCN(c2ccc3[nH]c(-c4ccc5[nH]c(-c6ccc([N+](=O)[O-])c(N)c6)nc5c4)nc3c2)CC1,100%,100%,
Cc1nc(C)c(-c2ccc(Oc3ccc(OC(F)(F)F)cc3)cc2)c(OC(=O)c2ccccc2)c1Cl,97%,97%,
Cl.Oc1cc2ccccc2cc1CNC1CCCCC1,98%,89%,
CCC1=C(CC2NCCc3cc(OC)c(OC)cc32)CC2c3cc(OC)c(OC)cc3CCN2C1 (centres undefined) [DIHYDROEMETINE],100%,100%,
Cc1nc(C)c(-c2ccc(Oc3ccc([S+](C)[O-])cc3)cc2)c(O)c1Br (centres undefined),91%,64%,
COc1cc(Cc2cnc3nc(N)nc(N)c3c2C)cc(OC)c1OC,95%,98%,
N=C(N)NC(=O)Nc1ccc(Cl)c(C(F)(F)F)c1,100%,13%,
CN(C)S(=O)(=O)n1ncc2c3c(N)nc(N)nc3ccc21.Cl,96%,0%,
CCCCCCCCCC(=O)NCC1CC(Br)=NO1 (centres undefined),87%,42%,
Cl.Nc1nc(N)c2c(ccc3nn(Cc4ccccc4)cc32)n1,97%,88%,
CC(=O)Oc1c(Br)c(C)nc(C)c1-c1ccc(Oc2ccc(OC(F)(F)F)cc2)cc1,98%,97%,
COc1ccc2c(c1CNCCCCCCNCc1c(OC)ccc3c1CCCC3)CCCC2,94%,7%,
CCCc1cc(Cc2cnc(N)nc2N)cc2c1OC(C)(C)C2.Cl,89%,3%,

SMILES,Inhibition (Plasmodium falciparum [1]),Inhibition (Plasmodium falciparum [2]),Inhibition (HepG2) [%]
Nc1nc(N)c2c3c(ccc2n1)CCC3,92%,2%,
CC(CNC(=N)c1cccc(C(=N)NCC(C)Oc2cccc(C3CCCCC3)c2)n1)Oc1cccc(C2CCCCC2)c1.Cl (centres undefined),90%,31%,
CCCCNCc1ccc(OCc2cccc(COc3ccc(CNCCCC)cc3)c2)cc1.Cl,100%,35%,98
O=C(O)C(F)(F)F.c1ccc(CNCc2ccc(-c3cccc(-c4nc5ccccc5[nH]4)c3)cc2)cc1,100%,78%,55
COc1ccc(-c2ccc(Nc3cccc(S(=O)(=O)CCN4CCC(CCN(C)C)CC4)c3)nc2)cn1,100%,9%,44
CC1CN(Cc2ccc(-c3ccc(-c4nc5cc(F)ccc5[nH]4)cc3)cc2)CC(C)O1.O=C(O)C(F)(F)F (centres undefined),96%,93%,40
COc1ccc2nccc([C@@H](O)CN3CCC(NCc4ccc5c(c4)NC(=O)C(C)S5)CC3)c2c1.O=C(O)C(=O)O (some centres undefined),99%,72%,7
O=C(NCc1ccco1)c1ccc(CN2CCN(C(c3ccccc3)c3ccccc3)CC2)cc1,96%,92%,6
CCc1ccc(S(=O)(=O)Nc2ccc(CCN(C)C3CCN(C)CC3)cc2)cc1,86%,9%,25
Br.CC1(C)NC(=N)NC(=N)N1OCC=Cc1ccccc1,94%,96%,62
Cl.N=C(N)c1cccc(OCCCOc2cccc(NC(=O)Nc3ccc([N+](=O)[O-])cc3)c2)c1,98%,22%,16
CC(CNC(=O)C(c1cc2ccccc2o1)N1CCN(C(c2ccccc2)c2ccccc2)CC1)c1ccccc1 (centres undefined),99%,89%,2
Cc1ccc(O)cc1Nc1ccnc2cc(-c3ccc(CN4CCCCC4)o3)ccc12,100%,99%,16
COc1ccccc1C1CCN(C2CCC(NC(=O)/C=C/c3cc(C(F)(F)F)ccc3F)CC2)CC1 (centres undefined),97%,32%,39
CN(Cc1cnc2nc(N)nc(N)c2n1)c1ccc(C(=O)N[C@@H](CCC(=O)O)C(=O)O)cc1 [METHOTREXATE],91% and 92%,44% and 66%,
COc1cc(CNCCCCCCNCc2cc(OC)cc3ccccc23)c2ccccc2c1.CS(=O)(=O)O,100%,94%,57
COc1ccc(NC(=O)Nc2cccc(-c3ccc(-c4nc5cccc(C)c5[nH]4)s3)c2)cc1,100%,32%,23
CCCC(C)Nc1nc(C)cc(N[C@@H](CC(C)C)C(=O)NCc2ccc(C)cc2)n1.O=C(O)C(F)(F)F (some centres undefined),98%,51%,16
CC(C)C(NC(=O)Cc1cccc2ccccc12)C(=O)Nc1cccc(C#N)c1 (centres undefined),92%,91%,0
CC(=O)Oc1c(C2CCN(CCCCNC(=O)c3ccc(-c4ccc(C#N)cc4)cc3)CC2)ccc2c1CCCC2,88%,52%,21
CN(C)CCCNCc1ccc(-c2ccc(C(F)(F)F)cc2)cc1,96%,35%,30
CS(=O)(=O)CCNC(=O)c1ccc(-c2cc3c(Nc4ccc5c(cnn5Cc5ccccc5)c4)ncnc3cn2)o1.Cl,97%,46%,6
Br.CCCCCCn1c2c(c(=N)c3c1CCC3)CCCC2,99%,76%,31

SMILES,Inhibition (Plasmodium falciparum [1]),Inhibition (Plasmodium falciparum [2]),Inhibition (HepG2) [%]
COc1ccc(NC(=O)/C=C/c2ccccc2Cl)cc1OCCN1CCN(c2ccncc2)CC1,100%,52%,7
C=C[C@H]1CN(CCCCCCC)CC[C@H]1CC(O)Cc1ccnc2cc(O)c(OC)cc12.O=C(O)C(=O)O (some centres undefined),95%,59%,7
N#Cc1ccc(N2CCN(Cc3ccc(-c4cccc(-c5nc6ccccc6[nH]5)c4)cc3)CC2)nc1.O=C(O)C(F)(F)F,95%,29%,33
COc1cc(Nc2nc(N)n(C(=O)c3ccc4c(c3)OCO4)n2)cc(OC)c1OC,90%,40%,60
CN1CCC(c2c[nH]c3ccc(NC(=O)Nc4ccc(-c5ccncc5)cc4Cl)cc23)CC1,100%,7%,31
COc1cc2c(cc1OC)C(C)(C)CN1Cc3c(c(CO)c(OC)c(OC)c3OC)CC21.Cl (centres undefined),95%,9%,
O=C(CSc1nnc(O)n1Cc1ccccc1)Nc1ccccc1-c1ccccc1,89%,36%,0
CCCCc1nc2nc(N)nc(N)c2cc1CCC,97%,0%,
COc1cc2nc(N3CCC(CNC(=O)c4ccc(-c5ccc(C(=O)N(C)C)cc5C)cc4)CC3)nc(N3CCN(C)CC3)c2cc1OC,88%,84%,26
CN(C)CCn1cc(C(=O)c2cc(Cl)ccc2O)cc1-c1nc2ccccc2c(=O)[nH]1,99%,87%,16
COC[C@H]1CCCN1Cc1ccc(-c2ccc(-c3nc4ccccc4[nH]3)s2)cc1,95%,58%,18
Cl.Nc1ccncc1C(=O)NCCCCN1CCN(c2nsc3ccccc23)CC1,100%,9%,
COc1ccc2nccc(N3CCC(SCCNS(=O)(=O)c4ccc5c(c4)NC(=O)CS5)C3)c2n1.Cl (centres undefined),99%,17%,20
COc1ccc(CNC(=O)c2cc3c(=O)n4ccccc4nc3n(CCc3ccccc3)c2=N)cc1,99%,22%,26
Cc1cccc2nc(-c3ccc(-c4cccc(C(=O)N5CCCCC5C(C)O)c4)s3)[nH]c12 (centres undefined),100%,53%,27
O=C(/C=C/c1ccc(Cl)c(Cl)c1)N1CCC(CCN2CCC(c3c[nH]c4ccccc34)CC2)CC1,100%,44%,56
Cc1cccc(Cn2ccc3c4c(N)nc(N)nc4ccc32)c1,95%,98%,
CCC(C)CNC(=O)CN1CN(c2ccccc2)C2(CCN(C(=O)c3ccc(Br)cc3)CC2)C1=O (centres undefined),88%,88%,10
Cc1cccc(-c2nn(-c3ccccc3)c3[nH]c(=O)c(CN4CCSCC4)cc23)c1,98%,98%,0
CNCCCn1c(N(C)C)nc2cc(-n3cnc4cc(-c5ccc(Cl)cc5)sc4c3=O)ccc21.O=C(O)C(F)(F)F,86%,27%,39
O=C(COc1cccc([N+](=O)[O-])c1)Nc1ccc(-c2nc3ccccc3[nH]2)cc1,99%,5%,12
Cl.Nc1ccnc2ccc(OCCCCCCc3ccccc3)cc12,100%,99%,96
